This passage reports inhibition results from ChEMBL document CHEMBL3433997, “St. Jude Leishmania screening dataset” (2016).

Assay type in all cases: functional
Assay [1] concerns the target Solute carrier family 2, facilitated glucose transporter member 1 (Homo sapiens) (UniProt P11166). Briefly: ST_JUDE_LEISH: Cytotoxicity at 2uM final concentration against transgenic Leishmania Mexicana promastigotes LmGLUT1 that are glucose transport deficient and complemented with the human glucose transporter GLUT1. Activity is measured by DNA content using SYBR green in vitro.

Assay [2] has as its target Hexose transporter 1 (Plasmodium falciparum) (UniProt O97467). The experiment in a line: ST_JUDE_LEISH: Cytotoxicity at 2uM final concentration against transgenic Leishmania Mexicana promastigotes LmPfHT that are glucose transport deficient and complemented with the Plasmodium falciparum hexose transporter. Activity is measured by DNA content using SYBR green in vitro.

The target in assay [3] is Glucose transporter (Leishmania mexicana) (UniProt O61059). The experiment in a line: ST_JUDE_LEISH: Cytotoxicity at 2uM final concentration against transgenic Leishmania Mexicana promastigotes LmGT2 that are glucose transport deficient and complemented with the L. Mexicana glucose transporter 2. Activity is measured by DNA content using SYBR green in vitro.

Chain of Solute carrier family 2, facilitated glucose transporter member 1 (Homo sapiens) (P11166 whole entry): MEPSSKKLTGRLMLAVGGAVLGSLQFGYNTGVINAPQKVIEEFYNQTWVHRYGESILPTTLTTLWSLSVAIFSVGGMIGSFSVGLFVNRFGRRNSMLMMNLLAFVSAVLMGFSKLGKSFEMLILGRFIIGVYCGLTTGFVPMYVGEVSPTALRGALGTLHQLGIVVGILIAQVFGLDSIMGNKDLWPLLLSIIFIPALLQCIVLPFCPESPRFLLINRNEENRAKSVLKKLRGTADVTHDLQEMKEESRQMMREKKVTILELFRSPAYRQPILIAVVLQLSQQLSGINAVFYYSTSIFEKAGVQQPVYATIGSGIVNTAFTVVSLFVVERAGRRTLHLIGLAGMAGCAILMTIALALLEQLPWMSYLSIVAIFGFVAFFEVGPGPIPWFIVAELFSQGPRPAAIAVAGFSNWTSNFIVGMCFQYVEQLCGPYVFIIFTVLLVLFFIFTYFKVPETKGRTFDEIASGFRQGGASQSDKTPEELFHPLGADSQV

What is called inhibition is the change of the read-out against control, counted positive when it falls. With `O=C(O[C@H]1CN[C@H](C#Cc2cc3c(Nc4ccc(OCc5cccc(F)c5)c(Cl)c4)ncnc3s2)C1)N1CCCC1`, the inhibition in assay [1] came to 3.78%; in assay [2] it was 6.01%; in assay [3], 4.65%.

For the compound `COc1c(C2CCN(CCCCNC(=O)c3ccc(NC(=O)c4ccc(C#N)cc4)cc3)CC2)ccc2c1CCCC2`, the inhibition came out at 1.73% in assay [1], 0.65% in assay [2] and 0.9% in assay [3].

As to `Cc1ccc(Cn2nc(Cl)c(N3CCCNCC3)cc2=O)cc1NC(=O)Nc1ccc(-c2ccccc2)cc1`, the results for the inhibition in assay [1], in assay [2] and in assay [3] were -1.89%, 1.72% and -1.28%, respectively.

For the compound `Cc1cccc(Cn2ccc3c4c(N)nc(N)nc4ccc32)c1`, the inhibition in assay [1] stood at 80.8%; in assay [2], 81.5%; in assay [3], 81.5%.

With `N=C(N)NC(=O)Nc1ccc(Cl)c(Cl)c1`, the values for the inhibition in assay [1], in assay [2] and in assay [3] were 3.47%, -2.48% and -1.06%, respectively.

As to `Cc1ncccc1C(=O)Nc1ccc(-c2cccc(-c3nc4cccc(C)c4[nH]3)c2)cc1`, the inhibition in assay [1] stood at 0.98%; in assay [2], 0.96%; in assay [3], 3.38%.

With `CCc1c(CCNCCCCCCNC(C)(C)Cc2ccc3c(c2CC)OCO3)ccc(OC)c1OC`, the inhibition in assay [1] stood at 10%; in assay [2], 10.7%; in assay [3], 6.49%.

With `O=C(Nc1ccc(S(=O)(=O)NCCCN2CCOCC2)cc1)c1cc(-c2ccccc2)[nH]n1`, the inhibition in assay [1] amounted to 1.2%; in assay [2] it was 1.66%; in assay [3], 5.52%.

In the case of `COc1ccc2nccc(N3CCC(NCCNCc4cc5c(cn4)OCCO5)C3)c2n1` (centres undefined), the inhibition worked out at 2.14% in assay [1], 2.64% in assay [2] and 3.54% in assay [3].

`COC(=O)c1ccc(OCC(O)CO)cc1O` (centres undefined): the inhibition in assay [1] is 0.55%; in assay [2], 2.14%; in assay [3] it was -0.04%.

For `O=C(NC1CCN(c2ccnc(Nc3ccc(F)cc3)n2)C1)c1cc2ccccc2s1` (centres undefined), the inhibition in assay [1] turned out to be 0.69%; in assay [2] it was 1.57%; in assay [3], 1.27%.

For the compound `O=C(COc1ccccc1Cc1ccccc1)Nc1cc(Cl)ccc1-n1cncn1`, the figures for the inhibition in assay [1], in assay [2] and in assay [3] were 4.5%, 4.62% and 3.15%, respectively.

With `CC(=O)Nc1ccc2[nH]cc(C3CCN(CCC4CCN(C(=O)/C=C/c5ccc(Cl)c(Cl)c5)CC4)CC3)c2c1`, the values for the inhibition in assay [1], in assay [2] and in assay [3] were 8.34%, 7.25% and 5.15%, respectively.
